This is an account of results in PubChem BioAssay.

The structures appear in SMILES notation.

Tested on in one experiment: not listed separately
The experiment can be described thus: small-molecule microarray binders of probe aEGFR, primary screen, biochemical, biotinylated probe, 635/667 nm fluorescence (AID 1097).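 Also: probe is a biotinylated anti-EGFR antibody binding compounds printed on slides; score combines fluorescence near 667 nm and signal to noise of each spot.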 To be noted: higher = more signal.
Compound `O=C1[C@H]2[C@H]3[C@H](O)[C@H](O)CC(=NOCc4ccccc4)[C@@H]3CC[C@H]2C(=O)N1Cc1ccc2c(c1)OCO2` registered a composite z-score of 0.0761.

With `COC(=O)CC=C[C@@H](C)[C@@H](C=NO[C@@H]1O[C@H](COC(C)=O)[C@@H](OC(C)=O)[C@H](OC(C)=O)[C@H]1OC(C)=O)OC`, the composite z-score is -0.0506. Same read-out and setting: under `COc1cccc([C@H]2Oc3ccc(OC)cc3C(=NOC[C@@H](O)[C@H]3O[C@@H]4OC(C)(C)O[C@@H]4[C@H]3O)[C@@H]2O)c1` stands 0.0746. Still for that read-out and setting: under `O=C1C[C@@H](O)[C@@H](O)[C@@H]2[C@@H]3C(=O)N(Cc4ccccc4)C(=O)[C@@H]3CC[C@@H]12` stands -0.0432; under `CO[C@H]1COC(=O)CC=C[C@@H](C)[C@H](OC)COC(=O)CCC[C@@H]1C`, -0.163.

`CCN1C(=O)[C@H]2[C@H]3[C@H](O)[C@H](O)CC(=NNC(=O)OCc4ccc(OC)cc4)[C@@H]3CC[C@H]2C1=O` displayed a composite z-score of -0.113.

A further experiment deals with Plasmodium falciparum Sir2 (PF13_0152, Sir2A). The experiment can be described thus: pfSir2 binders on small-molecule microarrays, primary screen, biochemical, small-molecule microarray, 635 nm fluorescence (AID 1098).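 Also: score merges spot fluorescence intensity with its signal-to-noise ratio.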 To be noted: small-molecule microarray binding, fluorescence 635 nm; higher = more signal.
On to `O=C1CCCC(C2=CCCCC2=O)C1` (configuration not stated), for which the composite z-score is -0.153. Compound `Cn1c(=O)n2n(c1=O)[C@H]1[C@H](O)[C@@H]3O[C@@H]3C(=NOCc3ccccc3)[C@H]1CC2` yielded a composite z-score of 0.421. The compound `CO[C@H](C1CCCCC1)[C@H](C)C=CCC(=O)OCCCc1ccccc1` returned a composite z-score of -0.023. Turning to `COC(=O)[C@H](C)NC(=O)CCC1CC(OC(=O)NCc2ccc3c(c2)OCO3)CC2(CCCC(COC(=O)NCC(c3ccccc3)c3ccccc3)O2)O1` (some centres not stated), the composite z-score is 0.848. `O=c1n(-c2ccccc2)c(=O)n2n1CC[C@@H]1C(=NOCc3ccccc3)[C@H]3O[C@H]3[C@@H](O)[C@@H]12` showed a composite z-score of -0.494. On the same count and under the same terms, the same measure for `COC(=O)[C@H]1[C@@H](O)[C@@]2(O)c3ccccc3O[C@@]2(c2ccccc2)[C@@H]1c1ccccc1`: -0.125. The compound `COC(=O)CC=C[C@@H](C)[C@@H](C=NOC(C)CN1CCCc2nc(C)c(C)cc21)OC` (some centres not stated) had a composite z-score of 0.465. Compound `COC(=O)[C@H](C)NC(=O)CCC1CC(OC(=O)NCCc2ccc(F)cc2)CC2(CCCC(COC(=O)NCc3cccc(C(F)(F)F)c3)O2)O1` (some centres not stated) showed a composite z-score of 0.185. As for `Cc1ccc(S(=O)(=O)N[C@H]2COC(=O)CC=C[C@H](C)[C@@H](NS(=O)(=O)c3ccc(C)cc3)COC(=O)CC=C[C@@H]2C)cc1`, the composite z-score was -0.0784. `CON=C1[C@H]2CCn3c(=O)n(-c4ccccc4)c(=O)n3[C@H]2[C@H](O)[C@@H]2O[C@H]12`: the composite z-score came to 0.555. Turning to `C#CCCCON=C1C[C@@H](O)[C@@H](O)[C@@H]2[C@@H]3C(=O)N(C(C)(C)C)C(=O)[C@@H]3CC[C@@H]12`, the composite z-score was determined as 0.856. The compound `CO[C@H]1COC(=O)CC=C[C@@H](C)[C@H](NS(=O)(=O)c2ccc(C)cc2)COC(=O)CCC[C@@H]1C` gave a composite z-score of 0.684. In the case of `COc1ccc(COC(=O)NN=C2C[C@@H](O)[C@@H](O)[C@@H]3[C@@H]4C(=O)N(c5ccc(F)cc5F)C(=O)[C@@H]4CC[C@H]23)cc1`, the composite z-score came to 0.299. In turn, `COc1ccc(O[C@H]2C=C[C@@H](c3ccccc3)O[C@@H]2COC(=O)CCC(C)=NOC[C@@H](O)[C@H]2O[C@@H]3OC(C)(C)O[C@@H]3[C@H]2O)cc1` gave a composite z-score of 0.933. On to `CO[C@H]1COC(=O)CC=C[C@H](C)[C@@H](OC)COC(=O)[C@H](C)COC(=O)CC=C[C@@H]1C`, for which the composite z-score turned out to be 0.661. With `CCOC(=O)C1=NO[C@]2(C=C(Br)C3(OCCCO3)[C@H]3O[C@H]32)C1`, the composite z-score was -0.695. Take `Cc1cc2c(nc1C)CCCCN2CC(C)ON=C1[C@H]2CCn3c(=O)n(-c4ccccc4)c(=O)n3[C@H]2[C@H](O)[C@@H]2O[C@H]12` (some centres not stated): the composite z-score was 0.606. On the same count and under the same terms, the same measure for `COc1ccc(O[C@H]2C=C[C@@H](c3ccccc3)O[C@@H]2COC(=O)CCC(C)=NO[C@@H]2O[C@H](COC(C)=O)[C@@H](OC(C)=O)[C@H](OC(C)=O)[C@H]2OC(C)=O)cc1`: 0.538; for `Cc1cc2c(c(=O)o1)[C@@H](O)[C@H]1O[C@H]1C2=O`: 0.338; for `CCOC(=O)CCN1C(=O)[C@H]2[C@H]3[C@H](O)[C@H](O)CC(=NNC(=O)OCc4ccccc4)[C@@H]3CC[C@H]2C1=O`: 0.205. On the same count and under the same terms, under `O=C1[C@H]2[C@H]3[C@H](O)[C@H](O)CC(=NOC[C@@H](O)COCc4ccco4)[C@@H]3CC[C@H]2C(=O)N1C[C@@H]1CCCO1` stands 0.396; under `CC(C)CON=C1C[C@@H](O)[C@@H](O)[C@@H]2[C@@H]3C(=O)N(C[C@@H]4CCCO4)C(=O)[C@@H]3CC[C@@H]12`, 0.0599; under `CON=Cc1ccc(C(=O)N2[C@H](c3ccc(C)cc3)[C@@H](C)CC[C@H]2C(=O)OC)cc1`, 0.365.

In turn, `C[C@@H](c1ccccc1)N1C(=O)[C@H]2[C@H]3[C@H](O)[C@H](O)CC(=O)[C@H]3CC[C@H]2C1=O` returned a composite z-score of -0.417.

Take `CC(C)CON=C1C[C@@H](O)[C@@H](O)[C@@H]2[C@@H]3C(=O)N(Cc4ccc5c(c4)OCO5)C(=O)[C@@H]3CC[C@H]12`: the composite z-score turned out to be 0.191.

Compound `CCN1C(=O)[C@H]2[C@H]3[C@H](O)[C@H](O)CC(=NOCC(C)C)[C@@H]3CC[C@H]2C1=O` had a composite z-score of 0.85. The same measure, in the same setting: under `CC(C)=NO[C@H](C)c1cn([C@H](CO)Cc2ccccc2)nn1` stands 0.618; under `CCCNC(=O)OC[C@H]1O[C@H](c2ccccc2)C=C[C@@H]1Oc1ccc(OC)cc1`, -0.361; under `C[C@@H]1CC[C@H]2C(=O)O[C@@H](Cc3ccccc3)CN2[C@H]1c1ccc(Br)cc1`, 0.666. On the same count and under the same terms, under `COc1ccc(O[C@H]2C=C[C@@H](c3ccccc3)O[C@@H]2CON=C(C)CCC(=O)OC[C@H]2O[C@H](c3ccccc3)C=C[C@@H]2Oc2ccc(OC)cc2)cc1` stands 0.0844. `O=C1[C@H]2[C@H]3[C@H](O)[C@H](O)CC(=NOCc4ccccc4)[C@@H]3CC[C@H]2C(=O)N1Cc1ccc2c(c1)OCO2`: the composite z-score was determined as 0.0183. The same measure, in the same setting: the same measure for `COC(=O)CC=C[C@@H](C)[C@@H](C=NO[C@@H]1O[C@H](COC(C)=O)[C@@H](OC(C)=O)[C@H](OC(C)=O)[C@H]1OC(C)=O)OC`: -0.225; for `COc1cccc([C@H]2Oc3ccc(OC)cc3C(=NOC[C@@H](O)[C@H]3O[C@@H]4OC(C)(C)O[C@@H]4[C@H]3O)[C@@H]2O)c1`: 0.0732; for `O=C1C[C@@H](O)[C@@H](O)[C@@H]2[C@@H]3C(=O)N(Cc4ccccc4)C(=O)[C@@H]3CC[C@@H]12`: 0.463.

The compound `CO[C@H]1COC(=O)CC=C[C@@H](C)[C@H](OC)COC(=O)CCC[C@@H]1C` had a composite z-score of 0.786.

`CCN1C(=O)[C@H]2[C@H]3[C@H](O)[C@H](O)CC(=NNC(=O)OCc4ccc(OC)cc4)[C@@H]3CC[C@H]2C1=O`: the composite z-score was -0.492.
